20 molecules from PubChem BioAssay AID1645838 (ICCB-Longwood Screening Facility, Harvard Medical School, 2021) can be followed below.

Each structure is given as a SMILES string. About 100 (5%) of roughly 2,000 compounds were called active. Cut-off read from the data, not from the text of the source: active = z-score above about 2; inactive = the rest. Only a selection was taken, and actives are over-represented in it overall.

A short description of the test: supercomplex reporter luminescence per Hoechst cell count – Hoechst nuclei count (AID 1645838).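 For all read-outs here: control cybrid cells.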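 For z-score: higher means more mitochondrial supercomplex formation.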 To be noted: Cells, luminescence/Hoechst cell count ratio; for z-score: stronger effect = higher value; for cell count: measured here: cell number, Hoechst nuclei count.
[1] abbreviates: library stock concentration (final well concentration not given) 46 uM.
Where [2] appears, read: library stock concentration (final well concentration not given) 278 uM.
The mark [3] stands for this setting: library stock concentration (final well concentration not given) 1.67 mM.
Setting [4] is: library stock concentration (final well concentration not given) 10 mM.
The mark [5] stands for this setting: library stock concentration (final well concentration not given) 80 uM.
[6] abbreviates: library stock concentration (final well concentration not given) 400 uM.
[7] abbreviates: library stock concentration (final well concentration not given) 2 mM.

Regarding `Cc1ccc(C(=O)Nc2ccc(Oc3cc4cnn(C)c4cc3-c3cn[nH]c3)c(F)c2)c(=O)n1-c1ccc(F)cc1`, the z-score runs as follows: under setting [1], -0.888 (inactive); under setting [2], -0.95 (inactive); under setting [3], -1.73 (inactive); under setting [4], -2.48 (inactive). In addition, the cell count by setting is: under setting [1], 7640; under setting [2], 6950; under setting [3], 7070; under setting [4], 6390.

With `CC/C=C\C/C=C\C/C=C\C/C=C\C/C=C\CCCC(=O)O[C@H](COCCCCCCCCCCCCCCCC)COP(=O)([O-])OCC[N+](C)(C)C`, the z-score was -1.23 (inactive) and the cell count amounted to 5300.

In the case of `CCCCC[C@H](O)/C=C/[C@@H]1[C@@H](C/C=C\CCCC(=O)NC(CO)CO)[C@@H](O)C[C@H]1O`, the z-score is -0.166 (inactive) and the cell count amounted to 5460.

As to `CN1CCc2c(c3ccccc3n2Cc2ccc(C(=O)NO)cc2)C1`, the z-score is -0.165 (inactive) under setting [1], -0.118 (inactive) under setting [2], -0.0772 (inactive) under setting [3] and 0.0302 (inactive) under setting [4]. For the same molecule, the cell count runs as follows: under setting [1], 5170; under setting [2], 5040; under setting [3], 4790; under setting [4], 4770.

As for `COc1cc(C(=O)NS(=O)(=O)c2ccccc2C)ccc1Cc1cn(C)c2ccc(NC(=O)OC3CCCC3)cc12`, the z-score is -0.169 (inactive) and the cell count came out at 4650. Moreover, under setting [5], the z-score was -0.186 (inactive) and the cell count came out at 5870. Besides, under setting [6], the z-score was 0.251 (inactive) and the cell count is 5520. Besides, under setting [7], the z-score was -0.394 (inactive) and the cell count amounted to 5910. Also, under setting [4], the z-score is 0.0319 (inactive) and the cell count turned out to be 4990.

For the molecule `Cn1cc(CNCC2CCN(c3ncc(C(=O)NO)cn3)CC2)c2ccccc21`, the outcome is, setting by setting: (library stock 400 µM) “inactive; censored for cell count”; (library stock 2 mM) “inactive; censored for cell count”; (library stock 10 mM) “inactive; censored for cell count”. Moreover, the z-score under setting [5] was 10.5 (active). The cell count under setting [5] worked out at 1710.

Take `Nc1nc(OC(c2ccc(-c3cccc(F)c3)cc2)C(F)(F)F)cc(-c2ccc(CC(N)C(=O)O)cc2)n1` (configuration not stated): the z-score is, setting by setting: under setting [5], -0.00893 (inactive); under setting [6], -0.406 (inactive); under setting [7], -0.0477 (inactive); under setting [4], -0.333 (inactive). Moreover, the cell count under setting [5] is 4780, the cell count under setting [6] amounted to 5340, the cell count under setting [7] was found to be 4660 and the cell count under setting [4] was 4880.

`CCCCCC(=O)CC[C@H]1C(=O)C[C@H](O)[C@@H]1C/C=C\CCCC(=O)O`: the z-score was 0.618 (inactive) and the cell count turned out to be 5420.

For the molecule `COc1cc(NS(C)(=O)=O)ccc1Nc1c2ccccc2nc2ccccc12`, the outcome is “inactive; censored for cell count” (library stock 2 mM) and “inactive; censored for cell count” (library stock 10 mM). Further, the z-score is, setting by setting: under setting [5], 0.627 (inactive); under setting [6], 2.51 (active). Besides, the cell count was found to be 4290 under setting [5] and 2280 under setting [6].

As for `CN1CCN(c2ccc(Nc3c4ccccc4nc4ccccc34)cc2)CC1`, the outcome (library stock 2 mM) is “inactive; censored for cell count” and the outcome (library stock 10 mM) is “inactive; censored for cell count”. For the same molecule, the z-score is, setting by setting: under setting [1], 0.226 (inactive); under setting [5], -0.0401 (inactive); under setting [2], 0.109 (inactive); under setting [6], 1.07 (inactive); under setting [3], 0.208 (inactive). Besides, the cell count under setting [1] worked out at 6220; the cell count under setting [5] was 5080; the cell count under setting [2] came to 5990; the cell count under setting [6] was found to be 4020; the cell count under setting [3] turned out to be 6120.

For the molecule `CS(=O)(=O)Nc1ccc([N+](=O)[O-])cc1Oc1ccccc1`, the z-score was 1.64 (inactive) and the cell count came to 4310.

With `COCC(c1ccc(C(F)(F)F)cc1)N1CCN(C2(C)CCN(C(=O)c3c(C)ncnc3C)CC2)CC1C` (configuration not stated), the z-score is -0.275 (inactive) under setting [5], -0.0621 (inactive) under setting [6], -0.0993 (inactive) under setting [7] and 0.309 (inactive) under setting [4]. Also, the cell count by setting is: under setting [5], 6100; under setting [6], 5370; under setting [7], 5980; under setting [4], 5030.

Regarding `CC(C(=O)Nc1cccc(N=Cc2c(O)ccc3ccccc23)c1)c1ccccc1` (configuration not stated), the z-score is -0.78 (inactive) and the cell count stood at 5730.

With `COc1ccccc1Oc1c(NS(=O)(=O)c2ccc(C)cn2)nc(-c2ccncc2)nc1OC`, the z-score under setting [1] is -0.0599 (inactive), the z-score under setting [2] is -0.113 (inactive), the z-score under setting [3] is 0.0903 (inactive) and the z-score under setting [4] is 0.0187 (inactive). Further, the cell count under setting [1] was 7280, the cell count under setting [2] stood at 6760, the cell count under setting [3] was found to be 7600 and the cell count under setting [4] turned out to be 7550.

Consider `CCCCCCCCCCCCCCCC(=O)OC[C@H](COP(=O)([O-])OCC[N+](C)(C)C)OC(=O)CCCCCCCC(=O)/C=C/C(=O)O`, for which the z-score was -0.738 (inactive) and the cell count is 5950.

On to `CCCCC[C@H](O)/C=C/[C@@H]1[C@H](C/C=C\CCCC(=O)O)[C@@H](O)C[C@H]1O`, for which the z-score was -0.418 (inactive) and the cell count was determined as 5540.

As for `O=C(Nc1ccc(S(=O)(=O)Nc2ccccc2Cl)c(Cl)c1)c1ccccn1`, the z-score is, setting by setting: under setting [5], -0.0523 (inactive); under setting [6], 0.247 (inactive); under setting [7], 0.0843 (inactive); under setting [4], -0.408 (inactive). Further, the cell count runs as follows: under setting [5], 5940; under setting [6], 5620; under setting [7], 5480; under setting [4], 5970.

Regarding `Cc1cc(Nc2cc(NC(=O)c3c(Cl)cccc3Cl)ccn2)nc(N)n1`, the result (library stock 10 mM) was inactive. The z-score was -0.552 (inactive) under setting [1], 2.25 (active) under setting [2] and 7.34 (active) under setting [3]. Also, the cell count was determined as 7000 under setting [1], 3680 under setting [2] and 1560 under setting [3].

For the molecule `Cc1cc(Nc2ccc(NC(=O)c3ccc(Nc4ccnc5ccccc45)cc3)cc2)nc(N)n1`, the outcome (library stock 10 mM) was “inactive; censored for cell count”. Besides, the z-score by setting is: under setting [5], -0.573 (inactive); under setting [6], -0.616 (inactive); under setting [7], -0.871 (inactive). Further, the cell count reads like this: under setting [5], 6440; under setting [6], 6580; under setting [7], 6140.

Turning to `COc1ccc(C(=O)C(=O)c2ccccc2)cc1`, the z-score under setting [1] is -0.147 (inactive), the z-score under setting [2] is -0.127 (inactive), the z-score under setting [3] was -0.0906 (inactive) and the z-score under setting [4] is -0.261 (inactive). For the same molecule, the cell count was found to be 5340 under setting [1], 4770 under setting [2], 4920 under setting [3] and 4940 under setting [4].
